Results on 45 compounds are retold here after publication PMC4336329 (PLoS ONE, 2015).

Hit rate of the full screen: of about 310,000 compounds, about 14,000 (4.5%) showed an effect of 50% or more. The effect is printed as a negative number. The sample as a whole holds a higher share of strong results than the screen did.
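Note: peak tail current of the secondary pulse compared with the same well before compound.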

This test deals with human ether-à-go-go-related gene (hERG) potassium channel (human, UniProt Q12809). Put plainly: primary screen, population patch clamp on CHO cells stably expressing hERG; higher = less effect of the substance.
Chain of human ether-à-go-go-related gene (hERG) potassium channel (Q12809 whole entry, looked up): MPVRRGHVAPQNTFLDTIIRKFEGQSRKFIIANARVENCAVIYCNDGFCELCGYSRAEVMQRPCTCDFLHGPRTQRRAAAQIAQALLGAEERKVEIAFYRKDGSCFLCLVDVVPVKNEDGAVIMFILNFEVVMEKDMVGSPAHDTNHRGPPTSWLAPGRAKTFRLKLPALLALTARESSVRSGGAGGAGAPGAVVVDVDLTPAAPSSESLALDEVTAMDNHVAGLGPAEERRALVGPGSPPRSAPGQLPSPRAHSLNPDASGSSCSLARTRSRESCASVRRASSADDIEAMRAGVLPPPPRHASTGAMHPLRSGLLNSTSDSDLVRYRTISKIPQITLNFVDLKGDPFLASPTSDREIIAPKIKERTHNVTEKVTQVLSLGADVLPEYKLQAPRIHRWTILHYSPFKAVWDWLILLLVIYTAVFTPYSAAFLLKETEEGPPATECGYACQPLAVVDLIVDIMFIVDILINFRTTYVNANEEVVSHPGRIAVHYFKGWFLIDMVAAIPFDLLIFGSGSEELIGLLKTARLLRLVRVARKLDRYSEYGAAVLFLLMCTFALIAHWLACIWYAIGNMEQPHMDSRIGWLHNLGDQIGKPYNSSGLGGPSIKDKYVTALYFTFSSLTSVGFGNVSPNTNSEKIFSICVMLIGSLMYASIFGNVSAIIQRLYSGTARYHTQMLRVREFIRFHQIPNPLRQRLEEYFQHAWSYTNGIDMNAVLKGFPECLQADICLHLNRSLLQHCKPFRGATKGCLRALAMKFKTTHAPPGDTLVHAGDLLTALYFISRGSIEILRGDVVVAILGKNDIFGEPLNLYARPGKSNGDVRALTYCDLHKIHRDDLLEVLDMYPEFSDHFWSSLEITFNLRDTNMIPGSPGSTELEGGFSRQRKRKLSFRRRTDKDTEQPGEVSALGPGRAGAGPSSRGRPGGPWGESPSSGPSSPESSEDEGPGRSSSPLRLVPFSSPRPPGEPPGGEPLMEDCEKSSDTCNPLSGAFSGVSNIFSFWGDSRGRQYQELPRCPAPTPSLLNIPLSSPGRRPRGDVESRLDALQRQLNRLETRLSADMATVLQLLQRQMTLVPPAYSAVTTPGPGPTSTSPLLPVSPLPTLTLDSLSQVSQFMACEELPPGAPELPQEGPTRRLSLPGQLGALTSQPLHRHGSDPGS
Regarding `O=P(C(c1ccc2c(c1)OCO2)N1CCOCC1)(N1CCOCC1)N1CCOCC1` (stereo not drawn), the “hERG current change (%, negative = inhibition) at 10uM” value stood at 4.64%.

In the case of `Fc1ccc(Cn2nnnc2CN2CCN(C3CCCCC3)CC2)cc1`, the “hERG current change (%, negative = inhibition) at 10uM” value came out at -45.4%. The figure for `CCOC(=O)c1ccc(Nc2c(OCC)c(=O)c2=O)cc1` is -15.4%; for `O=C(N/N=C/c1c(Cl)cccc1Cl)c1cccc(F)c1` it is 3.24%. The figure for `CC1=C(C(=O)OCCc2ccccc2)C(c2ccsc2)NC(=O)N1C` (stereo not drawn) is -10.9%; for `CCCCn1c(=O)c(C(=O)NCc2ccncc2)c(O)c2ccccc21` it is -44%; for `CC(C)CC(C(=O)N1CCOCC1)N1Cc2ccccc2C1=O` (stereo not drawn) it is 29.3%.

As to `CS(=O)(=O)CCC(C(=O)n1nnc2ccccc21)N1C(=O)c2ccccc2C1=O` (stereo not drawn), the “hERG current change (%, negative = inhibition) at 10uM” value is given as -3.22%.

Regarding `O=[N+]([O-])c1ccc(S(=O)(=O)N2CCN=C2SCc2cccnc2)cc1`, the “hERG current change (%, negative = inhibition) at 10uM” value was -68.1%. Regarding `CCC(C)[C@H](N)c1nnc(SCC(=O)c2ccc(Cl)cc2)o1` (stereo partly drawn), the “hERG current change (%, negative = inhibition) at 10uM” value is given as -52.5%. The figure for `CS(=O)(=O)Nc1ccc(C2=NN(C(=O)c3ccco3)C(c3ccccc3F)C2)cc1` (stereo not drawn) is -78.2%; for `CN1CCN(/N=C/c2ccc(-c3ccc([N+](=O)[O-])cc3Cl)o2)CC1` it is -46.2%; for `Cc1cccc(N(CC(=O)N/N=C/c2ccccc2C(=O)O)S(C)(=O)=O)c1C` it is -28.9%. The figure for `CN(C(=O)c1cc2c(s1)-c1ccccc1S(=O)(=O)C2)c1ccccc1F` is -3.69%; for `Cc1ccc([N+](=O)[O-])c(NC(=O)COC(=O)C2CC3CCCC(C2)C3=O)c1C` (stereo not drawn) it is 13.8%. With `O=C1CCC(C(=O)Nc2ccc(Cl)cc2)N1` (stereo not drawn), the “hERG current change (%, negative = inhibition) at 10uM” value is listed as 28%. As for `COc1ccc(C(=O)O)cc1S(=O)(=O)NCc1cccnc1`, the “hERG current change (%, negative = inhibition) at 10uM” value is 19.4%. The figure for `COC(=O)c1ccc(C(=O)N2CCCC(N3CCN(c4ccc(F)cc4)CC3)C2)nc1` (stereo not drawn) is -56.1%.

Consider `NS(=O)(=O)c1ccc(CCNC(=O)CCCCCn2c(=S)[nH]c3ccc(Br)cc3c2=O)cc1`, for which the “hERG current change (%, negative = inhibition) at 10uM” value is 9.32%. The figure for `CC(C(Sc1ccccc1N)c1ccccc1)[N+](=O)[O-]` (stereo not drawn) is 7.82%; for `CCOC(=O)C1=NN(c2ccccc2)C2=NC(C)=C(C(=O)OC)C(c3cccs3)N12` (stereo not drawn) it is -5.66%. The figure for `CCCCn1c(CN2CCN(C(=O)c3ccco3)CC2)nc2c1c(=O)n(C)c(=O)n2C` is -34.1%; for `O=C(COC(=O)c1ccccc1C(=O)c1ccc(Cl)cc1)NCCc1ccccc1` it is -18.7%; for `O=C(NC1CCS(=O)(=O)C1)c1cc(-c2ccccc2)nc2ccccc12` (stereo not drawn) it is 13.6%.

On to `CCN1CCN(c2cc(C)c3cc(NC(=O)c4cnccn4)ccc3n2)CC1`, for which the “hERG current change (%, negative = inhibition) at 10uM” value is -16.2%. Next, `COc1ccc(-c2noc(N3CCC(C(=O)NCCCN4CC(C)CC(C)C4)CC3)n2)cc1` (stereo not drawn): -18.1%; `COc1cccc(-c2cc(C(F)(F)F)nc(-n3ccc([N+](=O)[O-])n3)n2)c1`: -6.33%. Next, `COCCn1nnnc1C(CC(C)C)N1CCN(c2nc3ccccc3s2)CC1` (stereo not drawn): -9.4%; `CCc1noc(C)c1C(=O)Nc1nc(-c2ccccc2)cs1`: -32.6%; `Cc1sc2ncnc(N3CCC(C(=O)Nc4cc(Cl)ccc4Cl)CC3)c2c1C`: 4.42%. The figure for `CN(C)CC(C)(C)CNC(=O)c1cc(=O)c2ccccc2o1.Cl` is 19.6%; for `COc1cccc(-c2cc(C(=O)Nc3ccccc3)c3ccccc3n2)c1` it is 8.07%; for `Cc1cccc(CCNCc2cc3cc(C)cc(C)c3[nH]c2=O)c1` it is -30.8%. Regarding `Cc1cccc(CN2CCC(C(=O)Nc3cccc(-c4cscn4)c3)CC2)n1`, the “hERG current change (%, negative = inhibition) at 10uM” value is listed as -48.2%. The figure for `Cl.O=C(COc1ccc(Br)cc1CNCCc1ccccc1)NCc1ccccc1` is -61.1%.

Consider `Cc1ccc(C)c(OCC(=O)NCC(c2ccco2)N2CCCCC2)c1` (stereo not drawn), for which the “hERG current change (%, negative = inhibition) at 10uM” value is listed as -2.72%. The figure for `COc1ccc(-c2cc(C(=O)N3CCN(C(=O)c4ccco4)CC3)[nH]n2)cc1` is -31.6%; for `CC(=O)NC(Cc1ccccc1C)C(=O)NC1CCN(C(=O)c2cccc(C)c2)CC1` (stereo not drawn) it is 34.5%. For `COc1cc(C(CC(=O)Nc2ccc(Cl)cn2)N2Cc3ccccc3C2=O)cc(OC)c1OC` (stereo not drawn), the “hERG current change (%, negative = inhibition) at 10uM” value is -68.1%.

Regarding `N#Cc1ccc(NC(=S)NC(=O)CCc2ccc(S(=O)(=O)N3CCOCC3)cc2)cc1`, the “hERG current change (%, negative = inhibition) at 10uM” value was 0.205%.

On to `O=C1CC(N2CCOCC2)C(=O)N1CCc1ccccc1` (stereo not drawn), for which the “hERG current change (%, negative = inhibition) at 10uM” value was 6.86%.

Turning to `O=C(O)c1ccc(CSCc2ccccc2F)o1`, the “hERG current change (%, negative = inhibition) at 10uM” value is on record as -1.86%.

As to `COc1ccc(C2C3CCCCC3(O)CCN2C(=O)c2cccs2)cc1` (stereo not drawn), the “hERG current change (%, negative = inhibition) at 10uM” value came out at 5.52%. Turning to `CCOC(=O)CN1C(=O)S/C(=C/c2ccc(C)o2)C1=O`, the “hERG current change (%, negative = inhibition) at 10uM” value is -72.7%. Next, `COC(=O)/C=C1/SC(=NC(=O)c2ccccc2)NC1=O`: -13.9%.
